Screening results (PubChem)
An excerpt weighted towards active compounds, which were near 2.4% of everything screened.
miR-122 sensor: miR-122 Renilla sensor signal increase in Huh7, primary screen, miR-122 inhibitor project, cell-based, single point, plate reader | Huh7 miR-122 Renilla luciferase sensor, 48 h; neutral wells = 0, positive control = 100 | activation (reporter increase), % at 12.5 µM | actives 0.3% (n = 340,000);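 active = mean replicate activation score at least 90 and every replicate individually at or above 90; inconclusive = only one of the two criteria met; inactive = neither criterion met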;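 note: higher luciferase means less miR-122 activity so hits act as miR-122 inhibitors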
Wnt bcat act: Wnt/beta-catenin pathway activators, primary screen, cell-based, plate reader, single point; activation, % at 9.35 µM; actives 1.2% (n = 300,000); Wnt/beta-catenin reporter cell assay, activator; in the data active = activation above about 30%, passing the limit was not always enough; inconclusive = no clear call, values can overlap the other calls
MITF act: activators of MITF-driven TRPM1 promoter reporter, primary screen, cell-based, SK-MEL-5, luciferase, single point; SK-MEL-5 TRPM1-promoter luciferase, 24 h; % of positive control, neutral wells = 0; activation, % at 12.5 µM; actives 0.75% (n = 300,000);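 active = mean activation of at least 80% with every replicate also reaching 80%; inconclusive = mean reaches 80% but some replicate falls short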
NSD2 inh: NSD2 histone methyltransferase inhibitors, primary screen, biochemical, AlphaScreen, single concentration, set 2. actives 0.54% (n = 310,000). NSD2 peptide methylation, 120 min. inhibition, % at 12.5 µM. Histone-lysine N-methyltransferase NSD2 (Homo sapiens), O96028. AID 743445, 2014
Target sequence (O96028 whole entry, looked up): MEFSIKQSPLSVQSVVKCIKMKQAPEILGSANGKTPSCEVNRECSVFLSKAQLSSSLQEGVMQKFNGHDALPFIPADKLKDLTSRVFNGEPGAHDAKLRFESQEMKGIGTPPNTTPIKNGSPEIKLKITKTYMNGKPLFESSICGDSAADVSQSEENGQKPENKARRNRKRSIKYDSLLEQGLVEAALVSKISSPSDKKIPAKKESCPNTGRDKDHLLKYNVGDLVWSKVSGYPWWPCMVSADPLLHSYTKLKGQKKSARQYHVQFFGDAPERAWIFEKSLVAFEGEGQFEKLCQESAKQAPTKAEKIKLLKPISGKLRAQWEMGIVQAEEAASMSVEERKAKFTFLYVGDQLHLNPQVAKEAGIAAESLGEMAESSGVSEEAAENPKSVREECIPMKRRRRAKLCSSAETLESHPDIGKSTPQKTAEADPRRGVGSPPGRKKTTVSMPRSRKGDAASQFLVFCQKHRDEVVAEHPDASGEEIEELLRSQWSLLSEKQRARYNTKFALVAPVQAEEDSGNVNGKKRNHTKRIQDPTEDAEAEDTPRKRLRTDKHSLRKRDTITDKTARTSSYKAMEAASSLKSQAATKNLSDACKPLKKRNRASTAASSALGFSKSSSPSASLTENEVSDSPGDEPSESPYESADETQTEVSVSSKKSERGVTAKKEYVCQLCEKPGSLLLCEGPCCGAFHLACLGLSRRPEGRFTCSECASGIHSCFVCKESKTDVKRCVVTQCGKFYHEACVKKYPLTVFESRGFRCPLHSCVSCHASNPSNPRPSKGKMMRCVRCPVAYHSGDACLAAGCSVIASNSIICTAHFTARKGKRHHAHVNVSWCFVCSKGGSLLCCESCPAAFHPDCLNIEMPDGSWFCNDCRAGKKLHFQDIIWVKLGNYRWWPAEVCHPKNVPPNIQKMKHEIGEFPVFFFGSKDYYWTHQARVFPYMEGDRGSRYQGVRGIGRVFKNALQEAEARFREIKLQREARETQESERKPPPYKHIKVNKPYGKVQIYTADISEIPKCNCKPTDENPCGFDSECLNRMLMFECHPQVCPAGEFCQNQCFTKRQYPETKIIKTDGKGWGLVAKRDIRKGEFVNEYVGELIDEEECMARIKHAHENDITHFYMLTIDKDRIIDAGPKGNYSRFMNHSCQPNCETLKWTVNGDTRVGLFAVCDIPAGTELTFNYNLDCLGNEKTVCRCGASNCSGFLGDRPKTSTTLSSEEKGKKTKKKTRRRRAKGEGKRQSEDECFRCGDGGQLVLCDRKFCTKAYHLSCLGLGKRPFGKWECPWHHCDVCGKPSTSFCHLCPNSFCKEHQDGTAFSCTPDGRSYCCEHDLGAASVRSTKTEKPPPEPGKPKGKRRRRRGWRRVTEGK
DYRK1A inh: rat Dyrk1A kinase inhibitors, primary screen, biochemical, single point, plate reader; Dual specificity tyrosine-phosphorylation-regulated kinase 1A (Rattus norvegicus), Q63470; ADP-Glo luminescence, NFATc1 peptide; inhibition, % at 12.5 µM; actives 0.43% (n = 310,000); AID 504441, 2011
INS-1E GSIS act: GLuc luminescence reporter in INS-1E cells, primary screen for activators of glucose-dependent secretion of insulin; INS-1E GLuc reporter insulin secretion, 2-3 h; activation, % at 16.6 µM; actives 0.61% (n = 370,000);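 active = lowest replicate activation of at least 40%, so every replicate reaches that level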
A number is an active result; 0 = inactive; ? = inconclusive; - = no result given. Cut-off read from the data, not from the text of the source, unless noted: active = inhibition above about 50%; inactive = the rest.

SMILES | miR-122 sensor | Wnt bcat act | MITF act | NSD2 inh | DYRK1A inh | INS-1E GSIS act
COc1ccc(CCNC(=O)COC(=O)CCC(=O)c2ccc(F)cc2)cc1OC | - | 0 | 0 | 0 | 0 | 87
O=C(CN1CCOCC1)N1CC2(C1)[C@H](c1ccccc1)[C@@H](CO)N2Cc1ccccc1 | - | - | - | - | - | 0
N#Cc1cc2c(N)c(C(=O)Nc3ccccc3)sc2nc1N | - | - | - | 0 | - | -
C[C@@H]1CN([C@@H](C)CO)C(=O)c2cccc(NC(=O)C3CCOCC3)c2O[C@@H]1CN(C)S(=O)(=O)c1cn(C)cn1 | 0 | - | - | - | - | 0
O=S(=O)(Nc1ccc(-c2ccc3nncn3n2)cc1)c1ccccc1Cl | - | 0 | 0 | 0 | 0 | 40
Cc1cnc(NC(=O)c2sc(Nc3ccccc3)nc2N)o1 | 0 | 38 | - | 0 | 0 | 0
N#Cc1c(NC(=O)c2cccnc2)sc2c1CCC2 | 0 | 0 | 0 | 0 | 0 | -
COc1ccc2c(CC(=O)N3CCc4ccccc43)coc2c1 | 0 | - | 111 | - | 0 | -
Cc1cc(C)c2c(N)c(C(=O)Nc3ccc(F)cc3)sc2n1 | 0 | 51 | 0 | 0 | 0 | -
Cc1c(O)cnc2nn(-c3ccccc3)c(=N)n12 | - | - | - | 0 | - | 42
NS(=O)(=O)c1ccc(NC(=O)Cn2nc(C(=O)O)c3ccccc3c2=O)cc1 | - | 0 | 0 | 0 | 0 | 0
CO[C@@H]1CN(C)C(=O)c2cc(NC(=O)CC(F)(F)F)ccc2OC[C@H](C)N(C(=O)C2CCOCC2)C[C@H]1C | - | - | - | - | - | 0
Nc1nc(Nc2ccccc2F)nc(N2CCCC2)c1[N+](=O)[O-] | 0 | 0 | 87.8 | 0 | 0 | 0
Cn1c(=O)c(=O)n(C)c2cc(S(=O)(=O)N3CCN(c4ccc(F)cc4)CC3)ccc21 | 0 | 0 | 0 | 0 | 0 | 50.9
Cc1cc(O)c(Sc2ncn[nH]2)cc1NS(=O)(=O)c1ccc(Cl)cc1 | 0 | 0 | 0 | 0 | 0 | 0
CC(=O)Nc1ccc(Cl)c(-c2nc3ncccc3o2)c1 | 0 | 0 | 0 | 0 | 0 | 57.5
CCNC(=O)[C@@H]1[C@@H](CO)[C@@H]2Cn3c(ccc(-c4ccc(OC)cc4)c3=O)[C@@H]2N1Cc1nccs1 | - | - | - | - | - | 0
COc1ccccc1NC(=O)c1sc2nc(C)cc(C)c2c1N | 0 | 0 | 0 | 0 | 0 | 0
NC(=O)c1ccc(OCc2ccccc2)nc1 | 0 | 0 | 87.9 | 0 | - | 0
O=C(C[C@@H]1C[C@@H]2c3cc(NC(=O)c4cccnc4)ccc3O[C@@H]2[C@@H](CO)O1)NCc1ccc(Oc2ccccc2)cc1 | 0 | - | - | - | - | 0
O=C(/C=C/c1ccccc1)N1CCOCC1 | 0 | 0 | 0 | 0 | 0 | 0
COc1cccc(-c2cn(CC[C@@H]3CC[C@H](NS(=O)(=O)Cc4ccccc4)[C@H](CO)O3)nn2)c1 | 0 | - | - | - | - | 0
Fc1ccccc1-c1cc2ccccc2cn1 | 0 | 35.6 | 0 | - | 0 | -
COc1ccc2c3c(n(C)c2c1)[C@H](CO)NCC31CCN(C(=O)c2cccc(F)c2)CC1 | - | - | - | - | - | 0
Cc1ccc(C(=O)N=c2sccn2C)cc1S(=O)(=O)N1CCOCC1 | - | 0 | 99 | 0 | 0 | 0
SMILES | miR-122 sensor | Wnt bcat act | MITF act | NSD2 inh | DYRK1A inh | INS-1E GSIS act
CCC(=O)NC(=S)Nc1ccc(-c2nc3ccccc3s2)cc1 | 0 | - | 0 | 0 | 0 | 0
COc1ccc(/C=N/NC(=O)CCOc2ccccc2C)cc1OC | - | 0 | 0 | 0 | 0 | 52.9
CCN(Cc1cc(OC)c(OC)c(OC)c1)S(=O)(=O)c1ccccc1Br | - | 0 | - | - | - | 0
C[C@@H]1CC=CC[C@@H](c2ccc(F)cc2)NC(=O)[C@H](C)N(C)C(=O)c2ccccc2O1 (mixture of isomers) | - | - | - | - | - | 0
COc1ccc(N=C(C)C2=C(O)c3ccccc3C2=O)cc1 | 0 | 57.6 | 0 | 0 | 0 | 0
O=c1c2ccccc2oc2cc(C#Cc3ccccn3)ccc12 | 0 | 34.4 | 0 | - | 0 | 0
C/C=C/c1cnc2c(c1)C(=O)N([C@@H](C)CO)C[C@@H](C)[C@@H](CN(C)C(=O)Cc1ccccc1)O2 | 0 | - | - | - | - | 0
Cc1cccnc1NC(=O)c1cc2ccccc2oc1=O | 0 | 47.0 | 0 | 0 | - | 0
Fc1cccc2sc(N3CCCC3)nc12 | - | 0 | 86 | 0 | - | 0
O=[N+]([O-])c1ccccc1-c1ccc(C(=S)N2CCCCC2)o1 | 0 | 0 | - | 0 | 0 | 0
COc1ccc([N+](=O)[O-])c2c(=O)ccoc12 | - | - | 0 | 0 | 0 | 41.0
O=C(Nc1ccccc1)OCC1COC(c2ccccc2)(c2ccccc2)O1 (centres undefined) | 0 | 49 | 0 | 0 | 0 | -
C=C(C)C1CC=C(C)/C(=N/NC(=O)COc2ccccc2Cl)C1 (centres undefined) | - | - | 0 | 0 | 0 | -
Cc1ccc(OCC(=O)Nc2sc3c(c2C#N)CCC3)cc1C | 0 | 0 | - | 0 | 0 | -
COc1ccc(NC(=O)Nc2ccc3c(c2)C(=O)N([C@@H](C)CO)C[C@@H](C)[C@@H](CN(C)CC2CC2)OCCCC[C@@H](C)O3)cc1 | 0 | - | - | - | - | 0
CC(=O)N[C@H]1C=C[C@H](CC(=O)NCC2CCCCC2)O[C@H]1CO | - | - | - | - | - | 0
Cc1ccc2nc(-c3ccc(NC(=S)NC(=O)C(C)C)cc3)sc2c1 | 0 | 0 | 96 | 0 | 0 | 0
CCCCc1c(-c2ccc(F)cc2F)ncn1CCc1ccccc1OC | - | 0 | - | - | - | 119.6
C[C@H]1CN([C@@H](C)CO)S(=O)(=O)c2ccc(C#CCN(C)C)cc2O[C@H]1CN(C)C(=O)C1CCC1 | 0 | - | - | - | - | 0
C=CCn1c2ccccc2c(=O)c2cc(C#Cc3ccccn3)ccc21 | 0 | 0 | 123.9 | - | 0 | 0
O=C(c1cc(-c2ccccc2O)on1)N1CCCCCC1 | 0 | 0 | 125.1 | 0 | 0 | 0
CCOC(=O)c1sc(Nc2ccccc2Cl)nc1C | 0 | 39.0 | 0 | 0 | 0 | 0
CCC(=O)OCCNc1cc(Sc2nc3ccccc3[nH]2)c2nonc2c1[N+](=O)[O-] | - | 0 | 0 | 0 | 0 | 88
Cn1cc([N+](=O)[O-])c(C(=O)Nc2ccc(C3CCCCC3)cc2)n1 | - | 46.0 | 0 | 0 | 0 | 0
